Laboratory results: ChEMBL document CHEMBL1961873, “Compounds: GSK PKIS; Assays: Nanosyn kinase panel” (2012)

Key:
[1] = biological target: Tyrosine-protein kinase receptor UFO (Homo sapiens) (UniProt P30530); conditions: at 1 µM
[2] = biological target: Tyrosine-protein kinase Blk (Homo sapiens) (UniProt P51451); conditions: at 0.1 µM
[3] = biological target: Tyrosine-protein kinase Blk (Homo sapiens) (UniProt P51451); conditions: at 1 µM
[4] = biological target: T1, Cytoplasmic tyrosine-protein kinase BMX (Homo sapiens) (UniProt P51813); conditions: at 0.1 µM
T1 sequence (whole entry): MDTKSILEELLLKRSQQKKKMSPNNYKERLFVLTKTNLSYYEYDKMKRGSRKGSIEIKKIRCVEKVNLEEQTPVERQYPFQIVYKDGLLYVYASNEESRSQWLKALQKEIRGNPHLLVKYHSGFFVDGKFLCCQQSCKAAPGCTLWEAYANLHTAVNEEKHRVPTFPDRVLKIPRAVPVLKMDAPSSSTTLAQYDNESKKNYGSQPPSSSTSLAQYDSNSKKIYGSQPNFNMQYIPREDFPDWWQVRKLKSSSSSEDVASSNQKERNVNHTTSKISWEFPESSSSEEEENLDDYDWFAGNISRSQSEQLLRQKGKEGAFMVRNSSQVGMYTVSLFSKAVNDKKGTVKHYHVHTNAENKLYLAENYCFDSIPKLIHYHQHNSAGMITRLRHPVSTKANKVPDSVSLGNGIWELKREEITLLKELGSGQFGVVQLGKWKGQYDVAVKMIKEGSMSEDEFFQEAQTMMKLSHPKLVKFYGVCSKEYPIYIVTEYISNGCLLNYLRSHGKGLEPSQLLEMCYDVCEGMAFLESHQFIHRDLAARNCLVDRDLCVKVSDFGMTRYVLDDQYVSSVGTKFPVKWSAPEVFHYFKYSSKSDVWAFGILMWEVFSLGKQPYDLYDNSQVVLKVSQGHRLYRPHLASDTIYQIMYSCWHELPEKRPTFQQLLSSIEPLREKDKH

[5] = biological target: T1, Cytoplasmic tyrosine-protein kinase BMX (Homo sapiens); conditions: at 1 µM
[6] = biological target: Protein-tyrosine kinase 6 (Homo sapiens) (UniProt Q13882); conditions: at 0.1 µM
Chain of Protein-tyrosine kinase 6 (Homo sapiens) (Q13882 whole entry, looked up): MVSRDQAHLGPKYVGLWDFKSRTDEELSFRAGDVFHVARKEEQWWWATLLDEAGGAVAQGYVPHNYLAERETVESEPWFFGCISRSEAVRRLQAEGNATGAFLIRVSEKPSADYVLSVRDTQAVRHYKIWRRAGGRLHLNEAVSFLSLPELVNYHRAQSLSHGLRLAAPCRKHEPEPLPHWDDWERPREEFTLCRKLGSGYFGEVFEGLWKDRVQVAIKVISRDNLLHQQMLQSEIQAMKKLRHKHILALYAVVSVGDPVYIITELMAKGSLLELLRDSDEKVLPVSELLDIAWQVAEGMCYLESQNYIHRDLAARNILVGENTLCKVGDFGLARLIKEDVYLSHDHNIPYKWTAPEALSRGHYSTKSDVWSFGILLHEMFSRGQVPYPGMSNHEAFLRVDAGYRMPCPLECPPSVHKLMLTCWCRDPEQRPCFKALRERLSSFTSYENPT

[7] = biological target: Protein-tyrosine kinase 6 (Homo sapiens) (UniProt Q13882); conditions: at 1 µM
[8] = biological target: Tyrosine-protein kinase BTK (Homo sapiens) (UniProt Q06187); conditions: at 0.1 µM
Chain of Tyrosine-protein kinase BTK (Homo sapiens) (Q06187 whole entry): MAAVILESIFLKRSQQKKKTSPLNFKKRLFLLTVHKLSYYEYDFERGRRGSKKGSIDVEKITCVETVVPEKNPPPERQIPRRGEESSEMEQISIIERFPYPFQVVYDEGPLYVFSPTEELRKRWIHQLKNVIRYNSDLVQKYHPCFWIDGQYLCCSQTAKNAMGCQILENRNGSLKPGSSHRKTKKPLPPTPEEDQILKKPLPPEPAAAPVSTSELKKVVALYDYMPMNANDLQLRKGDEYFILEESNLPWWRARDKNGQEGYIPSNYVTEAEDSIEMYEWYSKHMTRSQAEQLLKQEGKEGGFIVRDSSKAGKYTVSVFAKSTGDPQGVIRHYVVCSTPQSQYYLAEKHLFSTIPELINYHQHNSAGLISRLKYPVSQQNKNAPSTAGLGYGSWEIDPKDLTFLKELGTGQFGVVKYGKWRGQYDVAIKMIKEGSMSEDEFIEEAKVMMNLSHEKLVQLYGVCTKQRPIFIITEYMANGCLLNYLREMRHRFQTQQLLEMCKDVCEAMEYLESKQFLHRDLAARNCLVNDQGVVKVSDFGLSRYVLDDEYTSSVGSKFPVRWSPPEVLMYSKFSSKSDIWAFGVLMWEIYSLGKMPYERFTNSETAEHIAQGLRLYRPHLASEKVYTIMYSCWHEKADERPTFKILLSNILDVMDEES

[9] = biological target: Tyrosine-protein kinase BTK (Homo sapiens) (UniProt Q06187); conditions: at 1 µM
[10] = biological target: Tyrosine-protein kinase CSK (Homo sapiens) (UniProt P41240); conditions: at 0.1 µM
[11] = biological target: Tyrosine-protein kinase CSK (Homo sapiens) (UniProt P41240); conditions: at 1 µM
[12] = biological target: T2, Discoidin domain-containing receptor 2 (Homo sapiens) (UniProt Q16832); conditions: at 0.1 µM
T2 sequence (whole entry): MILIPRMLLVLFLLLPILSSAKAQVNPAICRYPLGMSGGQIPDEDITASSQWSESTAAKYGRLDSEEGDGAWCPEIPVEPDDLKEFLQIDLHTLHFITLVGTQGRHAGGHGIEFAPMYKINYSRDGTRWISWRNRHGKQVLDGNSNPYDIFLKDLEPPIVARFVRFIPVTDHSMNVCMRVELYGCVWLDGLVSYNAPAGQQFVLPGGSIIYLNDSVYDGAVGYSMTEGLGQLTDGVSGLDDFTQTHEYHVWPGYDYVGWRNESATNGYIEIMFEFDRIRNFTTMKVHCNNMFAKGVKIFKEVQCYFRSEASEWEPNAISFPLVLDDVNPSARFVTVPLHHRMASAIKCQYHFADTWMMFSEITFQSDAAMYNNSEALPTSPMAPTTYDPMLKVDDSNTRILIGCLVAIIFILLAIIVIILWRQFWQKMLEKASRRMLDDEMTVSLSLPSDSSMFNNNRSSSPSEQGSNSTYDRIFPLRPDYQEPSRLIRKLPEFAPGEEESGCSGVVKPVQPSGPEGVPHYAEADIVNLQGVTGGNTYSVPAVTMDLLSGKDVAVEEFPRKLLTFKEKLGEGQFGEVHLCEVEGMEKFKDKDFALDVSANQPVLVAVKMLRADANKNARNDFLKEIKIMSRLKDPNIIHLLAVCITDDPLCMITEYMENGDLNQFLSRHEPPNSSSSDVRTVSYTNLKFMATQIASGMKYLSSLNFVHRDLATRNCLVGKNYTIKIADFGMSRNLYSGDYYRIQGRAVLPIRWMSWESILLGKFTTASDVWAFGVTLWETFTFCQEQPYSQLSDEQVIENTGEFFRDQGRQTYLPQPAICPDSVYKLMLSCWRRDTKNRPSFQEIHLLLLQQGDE

[13] = biological target: T2, Discoidin domain-containing receptor 2 (Homo sapiens); conditions: at 1 µM
[14] = biological target: Epidermal growth factor receptor (Homo sapiens) (UniProt P00533); conditions: at 0.1 µM
Chain of Epidermal growth factor receptor (Homo sapiens) (P00533 whole entry): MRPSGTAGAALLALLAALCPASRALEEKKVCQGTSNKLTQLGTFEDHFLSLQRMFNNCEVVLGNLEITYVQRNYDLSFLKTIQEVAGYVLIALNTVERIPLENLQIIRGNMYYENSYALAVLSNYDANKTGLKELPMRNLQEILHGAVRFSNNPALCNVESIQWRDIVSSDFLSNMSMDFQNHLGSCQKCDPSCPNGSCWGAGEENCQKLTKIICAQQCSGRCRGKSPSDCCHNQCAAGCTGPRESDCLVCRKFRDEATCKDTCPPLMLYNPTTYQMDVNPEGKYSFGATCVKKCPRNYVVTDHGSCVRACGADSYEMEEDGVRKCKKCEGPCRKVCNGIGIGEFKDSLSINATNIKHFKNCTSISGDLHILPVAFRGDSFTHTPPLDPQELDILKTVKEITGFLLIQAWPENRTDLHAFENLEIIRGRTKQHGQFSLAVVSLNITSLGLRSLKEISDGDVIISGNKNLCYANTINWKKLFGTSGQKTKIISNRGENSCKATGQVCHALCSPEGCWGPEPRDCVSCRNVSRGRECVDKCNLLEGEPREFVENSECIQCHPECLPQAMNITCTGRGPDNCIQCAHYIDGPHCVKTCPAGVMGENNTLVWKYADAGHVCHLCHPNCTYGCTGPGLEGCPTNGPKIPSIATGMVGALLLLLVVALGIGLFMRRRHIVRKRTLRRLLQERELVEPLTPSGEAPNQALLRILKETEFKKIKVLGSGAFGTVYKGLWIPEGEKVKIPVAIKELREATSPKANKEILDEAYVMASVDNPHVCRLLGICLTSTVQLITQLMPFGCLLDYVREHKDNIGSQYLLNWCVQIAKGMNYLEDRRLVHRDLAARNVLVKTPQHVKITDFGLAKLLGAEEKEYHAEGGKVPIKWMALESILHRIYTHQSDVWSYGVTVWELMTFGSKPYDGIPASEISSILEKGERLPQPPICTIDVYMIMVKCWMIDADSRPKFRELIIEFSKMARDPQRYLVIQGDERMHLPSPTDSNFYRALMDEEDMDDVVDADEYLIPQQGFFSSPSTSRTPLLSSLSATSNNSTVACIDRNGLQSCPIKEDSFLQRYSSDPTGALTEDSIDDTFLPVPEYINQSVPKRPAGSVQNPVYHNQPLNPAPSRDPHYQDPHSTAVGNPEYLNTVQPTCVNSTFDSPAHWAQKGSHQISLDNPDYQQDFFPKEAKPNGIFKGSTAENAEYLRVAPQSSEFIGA

[15] = biological target: Epidermal growth factor receptor (Homo sapiens) (UniProt P00533); conditions: at 1 µM
[16] = system: Epidermal growth factor receptor (Homo sapiens), P00533 [L858R]; conditions: at 0.1 µM
Chain of Epidermal growth factor receptor (Homo sapiens), P00533 [L858R] (P00533 whole entry L858R): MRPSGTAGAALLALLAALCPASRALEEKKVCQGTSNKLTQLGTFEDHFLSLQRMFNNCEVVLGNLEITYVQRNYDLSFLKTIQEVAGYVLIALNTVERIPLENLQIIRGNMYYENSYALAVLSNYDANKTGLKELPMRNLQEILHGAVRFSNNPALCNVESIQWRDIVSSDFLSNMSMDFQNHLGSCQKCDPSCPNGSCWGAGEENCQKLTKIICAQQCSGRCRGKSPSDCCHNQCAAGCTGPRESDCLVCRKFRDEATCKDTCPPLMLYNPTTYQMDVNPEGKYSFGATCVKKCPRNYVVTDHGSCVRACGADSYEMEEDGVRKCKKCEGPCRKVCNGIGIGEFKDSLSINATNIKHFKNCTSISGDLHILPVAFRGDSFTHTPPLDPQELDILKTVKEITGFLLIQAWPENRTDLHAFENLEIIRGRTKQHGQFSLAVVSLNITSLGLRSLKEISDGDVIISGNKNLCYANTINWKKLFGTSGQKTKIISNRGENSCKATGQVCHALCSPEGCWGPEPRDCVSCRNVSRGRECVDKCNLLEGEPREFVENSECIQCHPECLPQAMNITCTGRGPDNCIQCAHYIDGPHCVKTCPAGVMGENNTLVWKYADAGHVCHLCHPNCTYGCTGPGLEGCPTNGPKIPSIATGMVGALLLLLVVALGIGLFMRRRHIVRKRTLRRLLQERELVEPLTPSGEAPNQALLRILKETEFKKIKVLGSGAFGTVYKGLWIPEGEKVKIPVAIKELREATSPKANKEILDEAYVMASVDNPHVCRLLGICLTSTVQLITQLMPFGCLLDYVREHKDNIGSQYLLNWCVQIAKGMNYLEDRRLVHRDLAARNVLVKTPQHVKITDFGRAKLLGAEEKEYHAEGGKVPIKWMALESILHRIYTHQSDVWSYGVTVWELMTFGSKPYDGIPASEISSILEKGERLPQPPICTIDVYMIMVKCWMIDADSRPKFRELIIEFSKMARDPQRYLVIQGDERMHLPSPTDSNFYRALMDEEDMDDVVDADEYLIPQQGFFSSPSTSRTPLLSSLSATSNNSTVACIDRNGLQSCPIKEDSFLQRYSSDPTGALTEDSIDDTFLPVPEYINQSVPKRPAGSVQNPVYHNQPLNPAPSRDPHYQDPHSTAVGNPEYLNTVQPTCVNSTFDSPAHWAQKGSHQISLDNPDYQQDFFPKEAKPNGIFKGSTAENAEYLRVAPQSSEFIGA

[17] = system: Epidermal growth factor receptor (Homo sapiens), P00533 [L858R]; conditions: at 1 µM
[18] = system: Epidermal growth factor receptor (Homo sapiens), P00533 [L861Q]; conditions: at 0.1 µM
[19] = system: Epidermal growth factor receptor (Homo sapiens), P00533 [L861Q]; conditions: at 1 µM
[20] = system: Epidermal growth factor receptor (Homo sapiens), P00533 [T790M]; conditions: at 0.1 µM

Chain of Tyrosine-protein kinase Blk (Homo sapiens) (P51451 2-505 limits assumed): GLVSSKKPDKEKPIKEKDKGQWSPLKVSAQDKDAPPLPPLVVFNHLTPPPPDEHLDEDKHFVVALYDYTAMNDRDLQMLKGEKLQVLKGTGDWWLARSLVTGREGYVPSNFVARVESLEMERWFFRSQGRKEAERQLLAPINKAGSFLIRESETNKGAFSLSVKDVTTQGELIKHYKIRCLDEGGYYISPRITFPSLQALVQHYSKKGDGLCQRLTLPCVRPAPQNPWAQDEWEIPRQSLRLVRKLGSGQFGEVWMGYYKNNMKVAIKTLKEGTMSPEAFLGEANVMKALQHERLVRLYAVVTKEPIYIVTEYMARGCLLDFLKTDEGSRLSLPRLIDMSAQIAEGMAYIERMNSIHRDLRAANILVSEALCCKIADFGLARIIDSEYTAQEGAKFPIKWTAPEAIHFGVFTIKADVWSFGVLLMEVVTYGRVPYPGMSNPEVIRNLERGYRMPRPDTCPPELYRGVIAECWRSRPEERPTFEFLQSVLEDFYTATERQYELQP
Chain of Tyrosine-protein kinase receptor UFO (Homo sapiens) (P30530 whole entry): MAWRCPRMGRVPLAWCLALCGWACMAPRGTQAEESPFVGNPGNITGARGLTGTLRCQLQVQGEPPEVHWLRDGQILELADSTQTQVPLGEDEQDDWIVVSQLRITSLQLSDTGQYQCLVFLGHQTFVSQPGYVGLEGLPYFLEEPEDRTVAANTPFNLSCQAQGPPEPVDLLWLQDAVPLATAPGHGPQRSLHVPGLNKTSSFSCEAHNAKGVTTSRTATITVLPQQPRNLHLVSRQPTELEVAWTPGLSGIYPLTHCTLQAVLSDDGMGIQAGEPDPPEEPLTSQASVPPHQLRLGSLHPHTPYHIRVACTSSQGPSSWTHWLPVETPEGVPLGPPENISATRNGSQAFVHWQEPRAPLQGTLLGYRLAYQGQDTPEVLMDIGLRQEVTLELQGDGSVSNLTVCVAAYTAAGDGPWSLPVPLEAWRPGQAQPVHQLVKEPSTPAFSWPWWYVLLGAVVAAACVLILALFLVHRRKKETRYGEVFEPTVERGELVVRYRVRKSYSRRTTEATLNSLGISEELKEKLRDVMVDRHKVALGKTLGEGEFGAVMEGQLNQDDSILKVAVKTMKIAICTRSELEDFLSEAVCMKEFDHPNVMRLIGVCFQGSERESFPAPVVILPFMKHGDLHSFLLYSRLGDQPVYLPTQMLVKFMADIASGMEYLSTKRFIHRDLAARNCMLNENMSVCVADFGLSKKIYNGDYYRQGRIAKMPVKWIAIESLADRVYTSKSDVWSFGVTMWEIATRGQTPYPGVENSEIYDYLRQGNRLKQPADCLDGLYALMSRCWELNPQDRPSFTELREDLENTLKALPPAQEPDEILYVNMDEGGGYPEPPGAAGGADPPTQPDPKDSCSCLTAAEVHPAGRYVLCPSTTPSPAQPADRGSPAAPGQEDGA

Compound	inhibition [1]	inhibition [2]	inhibition [3]	inhibition [4]	inhibition [5]	inhibition [6]	inhibition [7]	inhibition [8]	inhibition [9]	inhibition [10]	inhibition [11]	inhibition [12]	inhibition [13]	inhibition [14]	inhibition [15]	inhibition [16]	inhibition [17]	inhibition [18]	inhibition [19]	inhibition [20]
Fc1ccc(-c2cc(-c3c[nH]nc3-c3ccccn3)ccn2)cc1	-8.99%	2.97%	2.43%	-2.56%	3.99%	5.01%	7.81%	0.31%	-1.93%	5.1%	6.45%	1.07%	1.14%	0.04%	1.67%	3.93%	8.78%	4%	7.94%	3.06%
Nc1nc(-c2cccc(Cl)c2)c(-c2ccc3ncccc3n2)s1	-8.66%	3.51%	7.22%	2.53%	5.31%	5.86%	10.6%	0.83%	-0.84%	5.57%	6.75%	-0.28%	-6.1%	0.13%	6.93%	0.4%	15.8%	3.07%	10.1%	3.5%
CC(=O)NCc1cccc(C#Cc2cncnc2Nc2ccc(OCc3cccc(F)c3)c(Cl)c2)c1	0.14%	-0.03%	0.29%	2.32%	0.07%	0.12%	3.96%	-1.42%	-0.78%	-0.86%	-2.55%	1.32%	1.46%	61.2%	75.8%	10.4%	54.2%	24%	42.1%	-1.44%
NC(=O)c1sc(-n2cnc3ccc(C(F)(F)F)cc32)cc1OCc1ccccc1Br	-3.8%	2.51%	3.45%	1.05%	2.91%	3.76%	5.16%	-0.59%	-2.44%	4.79%	4.85%	1.6%	0.21%	0%	-1.55%	1.72%	4.51%	4.73%	1.73%	2.11%
CCn1c(-c2nonc2N)nc2cnc(Oc3cccc(NC(=O)c4ccc(N(C)C)cc4)c3)cc21	-3.3%	0.9%	2.27%	1.63%	1.66%	-0.08%	-0.57%	-0.86%	-0.69%	2.19%	-0.54%	1.4%	1.45%	2.76%	1.68%	1.49%	1.2%	1.12%	-0.57%	0.09%
Cc1cccc2c1NC(=O)/C2=N\Nc1ccc(S(N)(=O)=O)cc1	-0.34%	1.72%	5.96%	-0.08%	2.79%	0.03%	1.67%	1.48%	1.48%	3.78%	4.79%	1.44%	1.81%	5.97%	9.39%	3.74%	5.52%	1.86%	0.73%	-0.7%
O=C(Nc1n[nH]c2cc(-c3ccc(F)cc3)ccc12)C1CC1	-2.92%	1.55%	7.03%	0.57%	5.89%	3.22%	2.76%	-1.4%	-0.88%	3.39%	5.61%	2.28%	1.71%	-1.79%	4.27%	0.24%	4.19%	1.33%	2.33%	1.54%
CN1CCC(n2cnc(-c3ccc(F)cc3)c2-c2ccnc(Nc3ccccc3)n2)CC1	-1.45%	2.74%	7.18%	6.66%	5.4%	2.56%	13.2%	-0.86%	1.25%	5.97%	6.08%	-0.08%	0.85%	9.04%	46.6%	37%	84.8%	9.58%	51.3%	1.19%
CN1CCC(n2cnc(-c3ccc(F)cc3)c2-c2ccnc(N)n2)CC1	0.24%	1.67%	6.71%	3.52%	4.58%	3.49%	8.09%	0.47%	0.93%	7.73%	1.95%	0.93%	1.6%	5.7%	12.2%	3.61%	16.5%	1.43%	6.75%	-0.02%
CCNC(=O)O[C@H]1CN[C@H](C#Cc2cc3ncnc(Nc4ccc(OCc5cccc(F)c5)c(Cl)c4)c3s2)C1	-3.57%	2.3%	2.43%	-0.06%	2.73%	3.17%	5.56%	1.15%	1.29%	5.58%	7.41%	2.66%	1.39%	86.6%	98%	32.5%	81%	37.6%	67%	2.9%
CCc1nn2ncccc2c1-c1ccnc(NC2CC2)n1	-2.77%	1.77%	3.32%	3.6%	5.18%	-0.52%	1.65%	0.24%	0.76%	0.85%	1.97%	1.02%	1.6%	2.78%	4.33%	1.84%	0.95%	1.81%	2.47%	1.44%
NS(=O)(=O)c1ccc(Nc2ncc(-c3ccccc3)o2)cc1	-3.58%	2.41%	4.76%	0.13%	5.05%	4.11%	4.41%	0%	1.06%	6.51%	5.89%	1.76%	4.71%	1.02%	1.18%	2.83%	6.04%	2.61%	2.73%	0.68%
CC1=C(C(=O)Nc2cc(Cl)c3[nH]ncc3c2)C(c2ccc(C(F)(F)F)cc2)CC(=O)N1 (stereo not given)	-2.18%	4.37%	33.2%	0.59%	4.11%	5.88%	10.3%	-0.51%	0.33%	4.43%	2.47%	1.75%	1.35%	-1.31%	5.03%	2.16%	7.45%	2.03%	2.45%	1.57%
